Assay outcomes deposited in PubChem by National Center for Advancing Translational Sciences (NCATS).
A selection: hits, their analogues and other compounds. The true share with any hit is near 4.1%.
FMDV antiviral – foot and mouth disease virus antiviral activity | FMDV antiviral cell-based qHTS | Potency, µM (top dose mostly 57.9 µM), without a hit: at the top dose activity change, negative = inhibition, usual class: inhibitors | actives 1.2% (n = 410,000) | AID 1159524; calls by dose curve; tested in HEK293T cells; note: read-out not given here; nearly all actives have a fitted effect of over 45% in size
Sm TGR inh – blocks Schistosoma mansoni thioredoxin glutathione reductase; Potency, µM (titrated, usually from 114 µM), without a hit: at the top dose activity change, negative = inhibition, most hits filed as inhibitors; AID 485364; purified TGR, DTNB reduction, TNB absorbance 405 nm; actives 3% (n = 360,000); Q962Y6; note: nearly all actives have a fitted effect of over 60% in size
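TGR 20 nM + NADPH 100 uM (dispensed conc.), cpd preinc 15 min RT; start with NADPH (500 uM addition) then DTNB (15 mM addition). Kinetic TNB absorbance, 405 nm filter. Four-parameter Hill fit across titration.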
AMA1-RON2 inh – inhibitors of Plasmodium falciparum AMA1-RON2 interaction; AlphaScreen AMA1-biotinylated RON2 peptide binding; Potency, µM (series often up to 58.2 µM), without a hit: at the highest dose activity change, negative = inhibition, usual class: inhibitors; actives 0.2% (n = 360,000); AID 720542;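 note: 0% = vehicle wells and -100% = peptide control; nearly all actives have a fitted effect of over 45% in size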
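AMA1 (3D7) with his tag at 25 nM final met compounds first, then biotinylated RON2 peptide at 25 nM; detection used donor plus acceptor beads, 10 µg/mL apiece, read by AlphaScreen after 30 min at room temperature.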
AmpC inh no detg – blocks E. coli AmpC beta-lactamase in detergent-free assay; AmpC nitrocefin hydrolysis, absorbance 480 nm, 0.0001% Triton; Potency, µM (doses to about 57.1 µM), without a hit: top-dose activity change, negative = inhibition, most hits filed as inhibitors; P00811; AID 485341; actives 0.52% (n = 330,000);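 note: plate controls were no compound for no effect and no enzyme for full effect; nearly all actives have a fitted effect of over 20% in size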
Target sequence (P00811 whole entry, looked up): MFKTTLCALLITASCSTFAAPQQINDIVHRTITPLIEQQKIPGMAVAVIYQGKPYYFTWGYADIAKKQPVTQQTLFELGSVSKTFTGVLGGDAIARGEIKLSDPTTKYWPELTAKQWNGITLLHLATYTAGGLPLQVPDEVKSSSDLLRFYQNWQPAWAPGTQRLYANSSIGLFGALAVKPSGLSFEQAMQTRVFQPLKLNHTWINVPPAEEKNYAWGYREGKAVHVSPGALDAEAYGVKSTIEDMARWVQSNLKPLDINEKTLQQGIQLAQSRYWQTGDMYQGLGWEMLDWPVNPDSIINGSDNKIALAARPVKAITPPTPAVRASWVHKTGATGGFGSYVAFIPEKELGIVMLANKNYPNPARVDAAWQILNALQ
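AmpC (5.3 nM in the dispensed reagent) in 20 mM phosphate pH 7.0 with 0.01% (detergent screen) or 0.0001% Triton X-100 was preincubated with compounds for 15 min at room temperature. Nitrocefin was then added from an 800 uM solution, and hydrolysis was followed at 480 nm.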
AmpC detergent – inhibitors of E. coli AmpC beta-lactamase with detergent; Potency, µM (doses to about 114 µM), without a hit: top-dose activity change, negative = inhibition, most hits filed as inhibitors; actives 0.041% (n = 370,000); AmpC hydrolysis of nitrocefin, absorbance 480 nm, 0.01% Triton; AID 485294;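 note: 0% = no-compound wells and -100% = no-enzyme wells; nearly all actives have a fitted effect of over 25% in size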
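20 mM phosphate pH 7.0 + 0.01% (detergent screen) or 0.0001% Triton X-100; 5.3 nM AmpC reagent; cpd preinc 15 min RT; nitrocefin (800 uM stock) to start; A480 q20 s × 4 min; Activity was normalised to no-enzyme and no-compound control wells.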
* hit, by the source's call. Unless noted, calls come from the whole dose curve; as a rule, active = well fitted curve in the direction sought with a large enough effect; inconclusive = small, poorly fitted or top-dose-only effect, or another doubt; inactive = no such curve, though single readings can be large; an effect the other way counts as inactive or inconclusive. Unless noted, % is set by controls: 0 for no effect and ±100 for the full control effect; potency is the fitted concentration of half-maximal effect.

Screening Nc1nc(CCl)nc(Nc2ccccc2)n1 returned FMDV antiviral 38%, Sm TGR inh 40µM*, AMA1-RON2 inh 25%, AmpC inh no detg -40% and AmpC detergent inconclusive.
Screening CN(C)c1ccc(C(C(=O)NCC2CCCO2)N(C(=O)c2snc(C(N)=O)c2N)c2ccccc2)cc1 (centres undefined) returned FMDV antiviral -14%, Sm TGR inh 1%, AMA1-RON2 inh -8%, AmpC inh no detg -9% and AmpC detergent 8%.
`Cc1cccc2nc(-c3cccnc3)c(Nc3ccc(C(C)C)cc3)n12` gave FMDV antiviral 28µM*, Sm TGR inh -13% and AmpC detergent 3%.
`CC(C)C[C@@H]1NC(=O)[C@H](CCCN)NC(=O)[C@H](C(C)C)NC(=O)[C@@H]2CCCN2C(=O)[C@@H](Cc2ccccc2)NC(=O)[C@H](CC(C)C)NC(=O)[C@H](CCCN)NC(=O)[C@H](C(C)C)NC(=O)[C@@H]2CCCN2C(=O)[C@@H](Cc2ccccc2)NC1=O` gave FMDV antiviral 6.3µM*.
Screening Oc1ccccc1C1=Nc2nc3ccccc3n2C(c2ccccc2)C1 (centres undefined) returned FMDV antiviral -16%, Sm TGR inh 10µM*, AMA1-RON2 inh -4%, AmpC inh no detg -24% and AmpC detergent 0%.
For COc1ccc(CCC(=O)NC2CC(=O)N(c3ccc(C)c(C)c3)C2)cc1 (centres undefined) the results were FMDV antiviral -12%, Sm TGR inh 0% and AmpC detergent 4%.
`Cc1ccc(S(=O)(=O)c2nc(-c3ccco3)oc2SCc2ccc(F)cc2)cc1` gave FMDV antiviral -19%, Sm TGR inh inconclusive and AmpC detergent 5%.
O=C(O)/C=C\C(=O)Nc1ccccc1N1CCN(c2ccccc2)CC1 was read as FMDV antiviral 14%, Sm TGR inh 11µM*, AMA1-RON2 inh -12%, AmpC inh no detg -23% and AmpC detergent 4%.
Screening CC1(C)CC2(CC(c3ccccc3F)c3ccc(O)c(O)c3O2)NC(=S)N1 (centres undefined) returned FMDV antiviral -18%, Sm TGR inh 1.1µM*, AMA1-RON2 inh 50%, AmpC inh no detg -31% and AmpC detergent -11%.
For CC1CCc2onc(C(=O)N3CCN(c4ccccc4)CC3)c2C1 (centres undefined) the results were FMDV antiviral 11%, Sm TGR inh 9% and AmpC detergent 21%.
Screening N#CCC(=O)Nc1ccc(C(=O)OCC(=O)Nc2ccc3ccccc3c2)cc1 returned FMDV antiviral 37%, Sm TGR inh -1%, AMA1-RON2 inh 18%, AmpC inh no detg 20µM* and AmpC detergent 4%.
Screening O=C1CN(C(=O)Nc2ccccc2Cl)C(c2ccccc2)c2c(sc3c2CCCC3)N1 (centres undefined) returned FMDV antiviral -20%, Sm TGR inh 3% and AmpC detergent -3%.
For COc1ccc(C(C)=O)cc1COC(=O)CCNS(=O)(=O)c1ccc(C)cc1 the results were FMDV antiviral -1%, Sm TGR inh 5.6µM*, AMA1-RON2 inh -14%, AmpC inh no detg -17% and AmpC detergent inconclusive.
Cc1ccc(C2CC(=O)n3nc(-c4ccc(F)cc4)nc3S2)cc1 (centres undefined) was read as FMDV antiviral -15%, Sm TGR inh 9% and AmpC detergent 15%.
COc1ccccc1/C=C/C=N/N1CCN(c2ccccn2)CC1 was read as FMDV antiviral inconclusive, Sm TGR inh -1%, AMA1-RON2 inh -22%, AmpC inh no detg -19% and AmpC detergent -4%.
`CCCCCCOc1ccc(N2C(=O)CC(N3CCC(C(=O)OCC)CC3)C2=O)cc1` (centres undefined) gave Sm TGR inh 4%, AMA1-RON2 inh -6%, AmpC inh no detg 7% and AmpC detergent -1%.
For Cc1ccnc(NC(c2ccccc2O)c2oc(CO)cc(=O)c2O)c1 (centres undefined) the results were FMDV antiviral 13%, Sm TGR inh 1.8µM*, AMA1-RON2 inh -3%, AmpC inh no detg -14% and AmpC detergent 1%.
CC(C)(C)C1CCc2c(sc(NC(=O)c3cccc(Cl)c3)c2C(N)=O)C1 (centres undefined) was read as FMDV antiviral -2%, Sm TGR inh 0% and AmpC detergent 3%.
Screening Cn1c(=O)c2ccccc2n2c(CCl)nnc12 returned FMDV antiviral -27%, Sm TGR inh 32µM*, AMA1-RON2 inh -5%, AmpC inh no detg -10% and AmpC detergent -14%.
For COc1ccc2oc(=O)c(C(=O)NCCc3c(C)[nH]c4ccc(Br)cc34)cc2c1 the results were FMDV antiviral inconclusive, Sm TGR inh 5% and AmpC detergent -1%.
For COc1ccc(NC(=O)CCNS(=O)(=O)c2cccc(C(C)=O)c2)cc1S(N)(=O)=O the results were FMDV antiviral 14%, Sm TGR inh 1%, AMA1-RON2 inh 12%, AmpC inh no detg -21% and AmpC detergent -14%.
Screening COc1ccc(NC(=O)c2cccc([N+](=O)[O-])c2)cc1 returned FMDV antiviral 27%, Sm TGR inh 6%, AMA1-RON2 inh 1%, AmpC inh no detg -32% and AmpC detergent 11%.
`CCOc1ccc(-c2noc(CSc3nnc(Cc4ccccc4)n3-c3cccc(C)c3)n2)cc1` gave FMDV antiviral inconclusive, Sm TGR inh 6% and AmpC detergent 21%.
Screening COC(=O)CCc1ccc(O)cc1 returned FMDV antiviral -7%, Sm TGR inh -10%, AMA1-RON2 inh 3%, AmpC inh no detg -4% and AmpC detergent -7%.
`Cc1ccc(NC(=O)c2noc(C(C)C)c2[N+](=O)[O-])cc1` gave FMDV antiviral 34%, Sm TGR inh 40µM*, AMA1-RON2 inh 7%, AmpC inh no detg 0% and AmpC detergent 3%.
For Cc1ccc(NC(=O)c2cc(N3C(=O)C=CC3=O)ccc2N2CCOCC2)cc1Cl the results were FMDV antiviral inconclusive, Sm TGR inh 0.71µM*, AMA1-RON2 inh 0%, AmpC inh no detg 53% and AmpC detergent -7%.
Screening COc1ccc(C2(C)NC(=O)N(CC(=O)NC(C)c3ccc(CC(C)C)cc3)C2=O)cc1 (centres undefined) returned FMDV antiviral -17%, Sm TGR inh -4%, AMA1-RON2 inh -8%, AmpC inh no detg 75% and AmpC detergent -17%.
O=C1C(=O)c2cccnc2-c2ncccc21 was read as FMDV antiviral 4µM* and AMA1-RON2 inh 135%.
`Cc1cnnn1-c1ccc(C(=O)CCl)cc1` gave FMDV antiviral inconclusive, Sm TGR inh 5.6µM*, AMA1-RON2 inh -18%, AmpC inh no detg 1% and AmpC detergent -10%.
`CC#CC[N+](C)(C)CCCCCCCCCCCC` gave FMDV antiviral 13µM*, Sm TGR inh 4%, AMA1-RON2 inh -2%, AmpC inh no detg 89% and AmpC detergent -4%.
For COc1ccc(CCNC(=O)CSc2cn(CCNC(=O)c3cccc(C(F)(F)F)c3)c3ccccc23)cc1OC the results were FMDV antiviral 22µM*, Sm TGR inh 2% and AmpC detergent 0%.
